From PubChem BioAssay (NCI)
This is part of a sample that, as a whole, favours compounds with a hit. Of some 83,000 tested, about 20% had one in any assay.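 The test compound was applied at a single concentration to cells in 96-well plates for 48 hours, and percent growth was recorded.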 Unmarked numbers belong to inactive results. Activity calls are given as the source filed them. How the source made its calls: active means growth percent below 10; inactive means the rest.

Experiments:
Test in all cases: NCI-60 one-dose screen, 48 h (100 = growth as untreated, 0 = no growth, -100 = all killed)
Conditions in all cases: 10 µM
NCI-H23 lung = tested on: NCI-H23 lung
NCI-H226 lung = tested on: NCI-H226 lung
HOP-62 NSCLC = tested on: HOP-62 NSCLC
NCI-H460 lung = tested on: NCI-H460 lung
HOP-92 NSCLC = tested on: HOP-92 NSCLC
NCI-H522 lung = tested on: NCI-H522 lung
A549/ATCC NSCLC = tested on: A549/ATCC NSCLC
786-0 renal = tested on: 786-0 renal
COLO 205 colon = tested on: COLO 205 colon
DU-145 prostate = tested on: DU-145 prostate
K-562 leukemia = tested on: K-562 leukemia
RXF 393 renal = tested on: RXF 393 renal
SF-268 CNS = tested on: SF-268 CNS
SF-295 CNS = tested on: SF-295 CNS
SF-539 CNS = tested on: SF-539 CNS
UACC-257 melanoma = tested on: UACC-257 melanoma
M14 melanoma = tested on: M14 melanoma
MDA-MB-231 breast = tested on: MDA-MB-231 breast
MALME-3M melanoma = tested on: MALME-3M melanoma

Compound	growth (NCI-H23 lung)	growth (NCI-H226 lung)	growth (HOP-62 NSCLC)	growth (NCI-H460 lung)	growth (HOP-92 NSCLC)	growth (NCI-H522 lung)	growth (A549/ATCC NSCLC)	growth (786-0 renal)	growth (COLO 205 colon)	growth (DU-145 prostate)	growth (K-562 leukemia)	growth (RXF 393 renal)	growth (SF-268 CNS)	growth (SF-295 CNS)	growth (SF-539 CNS)	growth (UACC-257 melanoma)	growth (M14 melanoma)	growth (MDA-MB-231 breast)	growth (MALME-3M melanoma)
O=C(Nc1ccc(OCc2nnc(-c3ccc(Cl)cc3)o2)c(F)c1)Nc1ccc(Cl)c(C(F)(F)F)c1	-5.04% (active)	-4.39% (active)	16.6%	2.73% (active)	-19.3% (active)	-33.8% (active)	12.8%	10.1%	-76.9% (active)	9.34% (active)	11.2%	-10.2% (active)	22.5%	1.05% (active)	12.3%	-4.65% (active)	3.31% (active)		
CCN(CC)CCN1c2nc3ccccc3cc2Sc2cc3ccccc3nc21	-5.59% (active)	-10.6% (active)	12.8%	-95.2% (active)	-12.9% (active)	-69.4% (active)		-40% (active)	-73.9% (active)		-69.1% (active)		12.2%	-49.2% (active)	-100% (active)	8.34% (active)	-65% (active)	-0.0354% (active)	
O=C(O)Cc1ccc(O)c(O)c1	103%	98.2%	99.3%	100%	109%	106%	102%	105%	103%	113%	102%	94.2%	97.6%	102%	89.9%	110%	96.5%	99.2%	
CCN(CC)CCCC(C)N=C(C1=C(C(=NC(C)CCCN(CC)CC)c2cccc(OC)c2)C(=O)NC1=O)c1cccc(OC)c1 (centres undefined)	-18.4% (active)	-43.4% (active)	-57.5% (active)	-47.1% (active)	-66.1% (active)	-64.5% (active)	-81.7% (active)	-8.78% (active)	-89.9% (active)	-5.08% (active)	-44.2% (active)	-64.8% (active)	-29.5% (active)	-53.5% (active)	-85.3% (active)	-95.2% (active)	-77.5% (active)		
O=C1/C(=C/c2ccc([N+](=O)[O-])s2)Oc2cc(Cl)ccc21	14.7%	81.2%	31.6%	1.6% (active)		-78.2% (active)	4.06% (active)	14.3%	-28.3% (active)	32.2%	-8.29% (active)	-49.6% (active)	-59.4% (active)	52.1%	-10.9% (active)	31.7%	2.51% (active)	-71.7% (active)	-49.5% (active)
CCC(=O)OC1CCC2C3CCC(=O)OC3C(C)(CCC(=O)O)CC12C (centres undefined)	33.1%	60.1%	38.5%	42.6%	-1.1% (active)	24.7%		-41.7% (active)	41.7%		2.12% (active)		50.1%	-18.6% (active)	5.18% (active)	55.7%	25.8%	19.6%	
CC(C)(O)CCl	109%	96.7%	107%	102%	114%		98.4%	114%	126%	109%	106%	117%	111%	97.9%	99.8%	91.9%	108%	99.8%	116%
NC1=NC(c2ccccc2)C2=C(N1)/C(=C/c1ccccc1)CCC2 (centres undefined)	78.1%	109%	114%	98.9%		48.4%	87%	101%	112%	117%	76.4%	101%	91.7%	95%	92.8%	83.8%	61.9%	101%	103%
Cc1cc(SCc2ccccc2)nc(N)n1	97.3%	115%	105%	111%	85.2%		105%	79.1%	127%	104%	105%	124%	100%	102%		125%		107%	-0.674% (active)
COc1cc(N)c2ncccc2c1SC	93.6%	106%	107%	105%	94.6%		99.5%	116%	100%	104%	122%	121%	91.2%	109%	114%	98.3%	104%	95.1%	
COc1ccc(-c2cc(-c3ccc(Cl)cc3)nc(SCCCCCCC(=O)NO)n2)cc1OC	42.7%	69.3%	62.4%	19.7%		45.4%	58.5%	51.3%	66.4%	82.4%	36.1%	57.5%	91.9%	77.1%	58.4%	72.1%	44.4%	70.8%	42.5%
Nc1nccc(OCCO)n1	99.8%	96.1%	94%	108%		90.7%	97.4%	102%	110%	104%	99.3%	117%	101%	97.5%	101%	97.6%	102%	108%	108%
COc1ccc2c(c1)C(CC(=O)NN)CCC2 (centres undefined)	92.7%	101%	106%	109%	93.7%		93.4%	109%	113%	114%	94.3%	115%	96.3%	109%	100%	90.5%	104%	101%	
Cn1cnc([N+](=O)[O-])c1/C=C1\Oc2ccc(Br)cc2C1=O	93%	101%	100%	97.3%		52.7%	104%	91.4%	98%	91.9%	67.1%	102%	90%	87.6%	104%	84.8%	95.4%	91.8%	96.2%
O=C(N/N=C/c1ccc(Cl)cc1)c1ccccc1Nc1cccc(C(F)(F)F)c1	91.2%	81.2%	72.9%	86.8%	73.7%	77.9%		86%	108%		59.9%		84.6%	86.8%	48.9%	96.9%	91.5%	74.5%	
Clc1ccc(C2=NN=C3C(Cc4ccccc4)=Nc4ccccc4N3C2)cc1	90%	92.8%	83.3%	86.8%		38.4%	96.6%	64.1%	105%	70.1%	30.1%	82.1%	66.7%	86.3%	105%	104%	75.8%	68.9%	95.5%
COc1cc(/C=C2\CCCC3C2=Nc2ccccc2NC3c2cc(OC)c(OC)c(OC)c2)cc(OC)c1OC (centres undefined)	8.47% (active)	-38.4% (active)	-3.43% (active)	-12.2% (active)		-6.47% (active)	5.87% (active)	1.85% (active)	0.19% (active)	4.98% (active)	5.35% (active)	-49.6% (active)	26%	-10.8% (active)	35.2%	16.3%	-0.908% (active)	24.1%	-34.9% (active)
C=CCN(CC=C)C(=O)[C@H](CC)[C@@H]1CC[C@@H](C)[C@@H]([C@H](C)[C@@H](O)[C@@H](C)C(=O)[C@H](CC)C2O[C@]3(C=CC(=O)[C@]4(CC[C@@](C)([C@H]5CC[C@](O)(CC)[C@H](C)O5)O4)O3)[C@H](C)C[C@@H]2C)O1 (some centres undefined)	18.6%	13.8%	31.4%	15.2%		11.6%	24.1%	44.3%	1.18% (active)	74.8%	18.7%	21.4%	58.9%	5.69% (active)	53.2%	20.6%	17.3%	23.1%	-25.1% (active)
